Laboratory results reported in ChEMBL document CHEMBL2218924, “A broad activity screen in support of a chemogenomic map for kinase signalling research and drug discovery” (Biochem J, 2013).

Key:
[1] = biological target: Tyrosine-protein kinase SYK (Homo sapiens) (UniProt P43405); details: at 10 µM
[2] = biological target: T1, Mitogen-activated protein kinase kinase kinase 7 (Homo sapiens) (UniProt O43318); details: at 1 µM
T1 sequence (whole entry): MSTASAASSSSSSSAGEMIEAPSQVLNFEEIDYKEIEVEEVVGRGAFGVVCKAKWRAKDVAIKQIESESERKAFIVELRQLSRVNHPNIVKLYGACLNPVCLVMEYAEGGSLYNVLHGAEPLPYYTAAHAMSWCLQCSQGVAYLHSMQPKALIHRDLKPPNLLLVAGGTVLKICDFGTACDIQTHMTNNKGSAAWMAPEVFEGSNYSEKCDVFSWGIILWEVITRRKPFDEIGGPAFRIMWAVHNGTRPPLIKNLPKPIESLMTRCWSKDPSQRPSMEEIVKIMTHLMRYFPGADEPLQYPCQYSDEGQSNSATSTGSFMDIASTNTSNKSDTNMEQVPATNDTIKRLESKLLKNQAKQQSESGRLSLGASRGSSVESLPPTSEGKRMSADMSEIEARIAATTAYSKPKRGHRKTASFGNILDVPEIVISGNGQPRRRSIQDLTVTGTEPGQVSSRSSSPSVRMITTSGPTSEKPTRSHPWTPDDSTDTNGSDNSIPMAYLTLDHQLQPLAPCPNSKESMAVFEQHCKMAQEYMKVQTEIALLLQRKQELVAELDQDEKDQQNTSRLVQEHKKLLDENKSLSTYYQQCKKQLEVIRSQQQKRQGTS

[3] = biological target: T2, Serine/threonine-protein kinase TAO1 (Homo sapiens) (UniProt Q7L7X3); details: at 1 µM
T2 sequence (whole entry): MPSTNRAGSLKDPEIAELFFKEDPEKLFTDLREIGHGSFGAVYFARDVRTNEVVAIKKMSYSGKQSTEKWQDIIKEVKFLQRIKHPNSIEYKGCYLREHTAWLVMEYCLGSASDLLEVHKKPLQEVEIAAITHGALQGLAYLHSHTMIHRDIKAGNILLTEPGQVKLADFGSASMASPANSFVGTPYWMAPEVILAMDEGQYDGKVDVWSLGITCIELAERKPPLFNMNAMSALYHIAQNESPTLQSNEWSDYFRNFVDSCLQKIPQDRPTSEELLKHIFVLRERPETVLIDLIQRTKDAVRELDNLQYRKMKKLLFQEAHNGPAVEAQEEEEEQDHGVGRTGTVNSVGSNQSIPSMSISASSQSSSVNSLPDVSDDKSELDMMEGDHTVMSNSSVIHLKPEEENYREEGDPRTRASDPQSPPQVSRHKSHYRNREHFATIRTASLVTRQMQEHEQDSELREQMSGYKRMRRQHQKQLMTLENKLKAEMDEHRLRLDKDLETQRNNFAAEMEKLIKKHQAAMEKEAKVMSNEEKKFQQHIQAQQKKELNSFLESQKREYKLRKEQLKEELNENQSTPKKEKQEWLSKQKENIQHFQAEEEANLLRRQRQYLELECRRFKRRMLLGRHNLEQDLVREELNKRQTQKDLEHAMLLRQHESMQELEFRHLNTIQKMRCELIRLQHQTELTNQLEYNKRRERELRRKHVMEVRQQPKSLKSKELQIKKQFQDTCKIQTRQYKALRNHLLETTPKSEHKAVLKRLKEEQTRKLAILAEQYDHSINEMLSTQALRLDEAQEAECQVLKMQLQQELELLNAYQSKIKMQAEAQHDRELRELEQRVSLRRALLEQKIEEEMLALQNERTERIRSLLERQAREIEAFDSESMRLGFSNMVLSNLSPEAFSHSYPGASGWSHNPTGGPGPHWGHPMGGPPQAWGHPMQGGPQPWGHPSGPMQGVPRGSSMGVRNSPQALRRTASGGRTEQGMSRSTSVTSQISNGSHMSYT

[4] = biological target: T2, Serine/threonine-protein kinase TAO1 (Homo sapiens); details: at 10 µM
[5] = biological target: T3, Serine/threonine-protein kinase TAO2 (Homo sapiens) (UniProt Q9UL54); details: at 1 µM
T3 sequence (whole entry): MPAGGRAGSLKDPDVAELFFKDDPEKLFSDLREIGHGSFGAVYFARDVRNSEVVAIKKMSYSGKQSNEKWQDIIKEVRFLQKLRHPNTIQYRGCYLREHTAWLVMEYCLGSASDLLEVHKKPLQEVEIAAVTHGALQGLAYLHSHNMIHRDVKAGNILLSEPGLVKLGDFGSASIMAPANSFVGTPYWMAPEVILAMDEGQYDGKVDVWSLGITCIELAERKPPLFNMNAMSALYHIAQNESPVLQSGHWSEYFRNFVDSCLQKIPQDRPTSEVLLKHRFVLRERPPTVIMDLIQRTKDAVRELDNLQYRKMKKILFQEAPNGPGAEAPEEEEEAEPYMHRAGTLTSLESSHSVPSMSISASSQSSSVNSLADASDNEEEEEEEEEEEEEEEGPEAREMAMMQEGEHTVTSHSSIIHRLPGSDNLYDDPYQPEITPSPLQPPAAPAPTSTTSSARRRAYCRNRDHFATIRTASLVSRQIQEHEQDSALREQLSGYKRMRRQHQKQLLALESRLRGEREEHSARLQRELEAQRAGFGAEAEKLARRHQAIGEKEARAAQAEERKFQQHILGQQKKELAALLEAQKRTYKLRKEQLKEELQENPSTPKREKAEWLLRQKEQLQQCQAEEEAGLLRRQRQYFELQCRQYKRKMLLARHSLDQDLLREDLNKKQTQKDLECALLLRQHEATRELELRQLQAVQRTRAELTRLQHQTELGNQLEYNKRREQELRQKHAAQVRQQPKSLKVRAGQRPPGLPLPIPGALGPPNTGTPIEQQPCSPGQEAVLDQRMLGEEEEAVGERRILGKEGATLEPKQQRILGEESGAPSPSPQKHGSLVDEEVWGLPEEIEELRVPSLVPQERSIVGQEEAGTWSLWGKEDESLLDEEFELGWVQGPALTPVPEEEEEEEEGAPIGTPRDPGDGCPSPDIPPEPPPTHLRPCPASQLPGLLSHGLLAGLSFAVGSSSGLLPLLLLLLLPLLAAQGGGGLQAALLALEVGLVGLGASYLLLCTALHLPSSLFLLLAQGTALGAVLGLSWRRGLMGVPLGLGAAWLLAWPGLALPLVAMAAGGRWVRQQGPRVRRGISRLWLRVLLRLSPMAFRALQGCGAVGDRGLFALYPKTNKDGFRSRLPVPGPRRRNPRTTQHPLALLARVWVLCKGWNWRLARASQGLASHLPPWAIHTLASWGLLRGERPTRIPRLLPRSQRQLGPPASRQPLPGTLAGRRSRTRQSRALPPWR

[6] = biological target: T3, Serine/threonine-protein kinase TAO2 (Homo sapiens); details: at 10 µM
[7] = biological target: T4, Serine/threonine-protein kinase TAO3 (Homo sapiens) (UniProt Q9H2K8); details: at 1 µM
T4 sequence (whole entry): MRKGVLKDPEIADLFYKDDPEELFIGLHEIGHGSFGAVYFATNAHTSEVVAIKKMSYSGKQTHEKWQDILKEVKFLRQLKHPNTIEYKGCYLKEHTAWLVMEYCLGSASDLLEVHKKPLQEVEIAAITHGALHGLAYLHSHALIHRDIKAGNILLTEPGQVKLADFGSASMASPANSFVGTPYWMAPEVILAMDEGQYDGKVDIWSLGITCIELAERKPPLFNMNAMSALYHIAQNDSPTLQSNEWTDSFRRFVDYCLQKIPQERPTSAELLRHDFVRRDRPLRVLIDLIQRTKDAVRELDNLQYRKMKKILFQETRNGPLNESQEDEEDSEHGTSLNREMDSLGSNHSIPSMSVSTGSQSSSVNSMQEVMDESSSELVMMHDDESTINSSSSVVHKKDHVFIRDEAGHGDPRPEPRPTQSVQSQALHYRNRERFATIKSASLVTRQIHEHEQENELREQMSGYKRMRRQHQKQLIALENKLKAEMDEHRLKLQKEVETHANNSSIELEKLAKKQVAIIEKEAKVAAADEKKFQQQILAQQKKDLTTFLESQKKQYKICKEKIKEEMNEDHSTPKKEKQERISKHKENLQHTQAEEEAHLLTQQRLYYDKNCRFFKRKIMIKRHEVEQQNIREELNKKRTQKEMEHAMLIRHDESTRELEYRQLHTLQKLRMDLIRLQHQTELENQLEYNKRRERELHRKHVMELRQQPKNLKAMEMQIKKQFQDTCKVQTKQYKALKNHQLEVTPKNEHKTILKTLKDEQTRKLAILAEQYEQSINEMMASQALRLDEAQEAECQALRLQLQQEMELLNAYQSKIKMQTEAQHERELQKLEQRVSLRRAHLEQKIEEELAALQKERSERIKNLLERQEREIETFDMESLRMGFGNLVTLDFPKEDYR

[8] = biological target: T4, Serine/threonine-protein kinase TAO3 (Homo sapiens); details: at 10 µM
[9] = biological target: T5, Serine/threonine-protein kinase TBK1 (Homo sapiens) (UniProt Q9UHD2); details: at 1 µM
T5 sequence (whole entry): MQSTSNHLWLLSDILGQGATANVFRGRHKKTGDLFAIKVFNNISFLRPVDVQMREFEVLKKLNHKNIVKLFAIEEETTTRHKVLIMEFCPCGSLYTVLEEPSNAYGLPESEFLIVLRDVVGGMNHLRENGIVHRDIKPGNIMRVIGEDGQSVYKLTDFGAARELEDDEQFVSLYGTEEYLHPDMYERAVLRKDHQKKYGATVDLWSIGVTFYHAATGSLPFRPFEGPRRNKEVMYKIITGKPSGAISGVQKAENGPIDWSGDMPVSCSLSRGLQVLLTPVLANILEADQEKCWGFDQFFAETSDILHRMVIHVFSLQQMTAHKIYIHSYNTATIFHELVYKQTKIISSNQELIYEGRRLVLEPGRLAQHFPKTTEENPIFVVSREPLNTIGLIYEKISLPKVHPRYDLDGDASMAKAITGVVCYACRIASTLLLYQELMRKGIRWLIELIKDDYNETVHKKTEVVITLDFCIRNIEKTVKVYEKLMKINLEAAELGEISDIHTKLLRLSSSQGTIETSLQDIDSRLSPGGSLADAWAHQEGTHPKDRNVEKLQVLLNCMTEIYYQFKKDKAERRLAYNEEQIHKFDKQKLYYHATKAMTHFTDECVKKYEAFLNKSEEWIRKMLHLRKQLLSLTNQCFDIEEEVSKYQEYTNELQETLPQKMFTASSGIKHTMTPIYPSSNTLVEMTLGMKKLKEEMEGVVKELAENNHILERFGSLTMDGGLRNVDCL

[10] = biological target: T1, Mitogen-activated protein kinase kinase kinase 7 (Homo sapiens); details: at 10 µM

SMILES | residual activity [1] | residual activity [2] | residual activity [3] | residual activity [4] | residual activity [5] | residual activity [6] | residual activity [7] | residual activity [8] | residual activity [9] | residual activity [10]
O=C1NC(=O)c2cc(Nc3ccc(F)cc3)c(Nc3ccc(F)cc3)cc21 | 78% | 83% | 83% | 39% | 63% | 21% | 79% | 37% | 69% | –
COc1ccc(OC)c2c(=S)c3ccccc3[nH]c12 | 96% | 95% | 82% | 91% | 90% | 87% | 96% | 90% | 82% | 81%
N#Cc1cnc2cnc(NCc3cccnc3)cc2c1Nc1ccc(F)c(Cl)c1 | 2% | – | – | – | – | – | 18% | 7% | 5% | 87%
c1ccc(-c2n[nH]c3c2oc2ccccc23)cc1 | 82% | 88% | – | 72% | 98% | 78% | 95% | 73% | 67% | 100%
CNc1cc2c(Nc3cccc(Br)c3)ncnc2cn1 | 90% | 91% | 100% | 81% | 110% | 75% | 95% | 90% | 79% | 90%
O=C1Nc2ccccc2/C1=C1/Nc2ccccc2/C1=N\OCCC(O)CO (configuration not stated) | 42% | 36% | – | 45% | – | 70% | – | 71% | 9% | 38%
Cc1cc(Nc2nc(-c3ccccc3)nc3ccccc23)n[nH]1 | 3% | 67% | – | 51% | – | 45% | – | 67% | 19% | 40%
O=C1Nc2ccc(Br)cc2/C1=C\c1cc2c([nH]1)CCCC2 | 100% | – | 104% | 98% | 111% | – | – | – | 59% | –
N#C/C(=C(\N)Sc1ccc(N)cc1)c1ccccc1C(F)(F)F | 78% | 101% | 89% | 99% | 102% | 104% | 99% | 91% | 31% | 85%
Oc1ccc(-c2nc(-c3ccc(F)cc3)c(-c3ccncc3)[nH]2)cc1 | 100% | 104% | 102% | 69% | 106% | 68% | 111% | 84% | 110% | 101%
CC[n+]1c(/C=C/N(C)c2ccccc2)n(-c2ccccc2)c2ccc(-c3nc4ccccc4s3)cc21 | 46% | 100% | 93% | 78% | 100% | 60% | 95% | 62% | 104% | 102%
COc1ccc(S(=O)(=O)N(CCO)c2ccccc2CN(C)C/C=C/c2ccc(Cl)cc2)cc1 | 69% | 93% | 97% | 83% | 105% | 88% | 86% | 84% | 73% | 82%
CO[C@@H]1[C@H](N(C)C(=O)c2ccccc2)C[C@H]2O[C@]1(C)n1c3ccccc3c3c4c(c5c6ccccc6n2c5c31)C(=O)NC4 | 3% | – | 50% | 17% | 83% | 47% | 42% | 29% | 2% | –
O=c1c2ccccc2[nH]c(=S)n1CCN1CCC(=C(c2ccc(F)cc2)c2ccc(F)cc2)CC1 | 68% | 97% | 109% | 88% | 107% | 79% | 109% | 86% | 91% | 83%
Ic1cccc(CSc2nnc(-c3ccncc3)o2)c1 | 96% | – | 63% | 47% | 88% | 85% | 93% | 89% | 15% | 82%
COc1ccc(CNc2nc(N(CCO)CCO)nc3c2ncn3C(C)C)cc1 | 114% | 92% | 96% | 81% | 96% | 95% | 92% | 71% | 69% | 82%
Cc1nc(-c2ccccc2)c(-c2ccncc2)o1 | 116% | 103% | 103% | 79% | 120% | 108% | 107% | 101% | 102% | 97%
Cc1cncc2cccc(S(=O)(=O)N3CCCN(C(=O)CN)C[C@H]3C)c12 | 85% | 88% | 81% | 28% | – | – | 93% | 65% | 68% | 83%
